PubChem BioAssay
For part of these data: Measured potencies and affinities stand elsewhere. The source made the active and inactive calls. Unless noted, the rule behind the calls is not given here.

How the values were obtained:
[1] = antimalarial activity against Dd2 strain (AID 2302;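 active = growth inhibition above 50% at the single 2 µM test dose, taken to imply half-maximal potency below 2 µM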;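 note: 0% = DMSO untreated growth and 100% = chloroquine plus artemisinin killed control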); details: P. falciparum Dd2 in RBCs, LDH growth readout, 72 h; at 2 µM; active compounds read high
[2] = human hepatoma cell viability loss – ATP luminescence, cytotoxicity control for P. falciparum antimalarial project, primary screen (AID 2303;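 active = inhibition above 50%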;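 note: 0% = DMSO wells and 100% = digitonin-killed cells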); details: HepG2 viability, 24-48 h, at 10 µM, active compounds read high
[3] = biological target: L-lactate dehydrogenase (Plasmodium falciparum (isolate CDC / Honduras)) (UniProt Q27743); assay: PfLDH activity inhibition – cell lysate, 3D7 strain, counter-screen for P. falciparum growth inhibition project (AID 2304);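 note: 0% = vehicle and 100% = reference inhibitor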; details: P. falciparum 3D7 crude extract, LDH APAD/NBT absorbance; at 2 µM; active compounds read high
Sequence of L-lactate dehydrogenase (Plasmodium falciparum (isolate CDC / Honduras)) (Q27743 whole entry, looked up): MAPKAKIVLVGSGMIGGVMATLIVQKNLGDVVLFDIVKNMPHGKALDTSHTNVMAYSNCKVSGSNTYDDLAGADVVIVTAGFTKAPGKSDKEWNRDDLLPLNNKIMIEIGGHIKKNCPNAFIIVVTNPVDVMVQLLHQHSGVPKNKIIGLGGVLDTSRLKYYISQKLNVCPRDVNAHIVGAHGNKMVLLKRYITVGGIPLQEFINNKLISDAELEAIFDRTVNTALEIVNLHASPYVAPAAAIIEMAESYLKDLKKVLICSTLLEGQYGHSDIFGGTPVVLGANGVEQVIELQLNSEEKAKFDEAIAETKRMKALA

[4] = inhibition of 3D7 malaria parasite growth – strain 3D7 (AID 2306);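 note: 0% = DMSO wells and 100% = chloroquine plus artemisinin control wells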; details: P. falciparum 3D7 erythrocytic growth, LDH absorbance, 72 h; at 2 µM; active compounds read high
[5] = biological target: Calcium-dependent protein kinase 1 (Plasmodium falciparum (isolate 3D7)) (UniProt P62344); assay: PfCDPK1 kinase inhibitors, biochemical, TCAMS library (AID 1159585; cut-off not given, nearly all actives have IC50 up to about 0.98 µM;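 note: inhibitors leave more ATP so luminescence rises with inhibition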); details: recombinant PfCDPK1, Kinase-Glo ATP depletion luminescence
Sequence of Calcium-dependent protein kinase 1 (Plasmodium falciparum (isolate 3D7)) (P62344 whole entry, looked up): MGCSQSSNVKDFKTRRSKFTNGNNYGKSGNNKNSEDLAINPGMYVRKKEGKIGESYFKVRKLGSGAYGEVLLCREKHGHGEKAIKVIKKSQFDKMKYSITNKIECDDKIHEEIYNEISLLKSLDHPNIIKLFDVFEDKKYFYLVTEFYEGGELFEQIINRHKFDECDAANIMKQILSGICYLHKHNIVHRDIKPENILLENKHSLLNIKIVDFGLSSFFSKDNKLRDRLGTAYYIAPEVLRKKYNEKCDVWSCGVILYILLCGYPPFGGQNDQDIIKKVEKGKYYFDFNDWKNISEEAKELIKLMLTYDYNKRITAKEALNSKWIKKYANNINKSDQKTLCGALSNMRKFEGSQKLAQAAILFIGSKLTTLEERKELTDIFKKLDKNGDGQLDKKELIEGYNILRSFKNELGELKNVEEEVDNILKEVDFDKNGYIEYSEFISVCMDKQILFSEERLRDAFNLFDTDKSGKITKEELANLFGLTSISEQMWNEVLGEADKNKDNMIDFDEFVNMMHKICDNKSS

[6] = biological target: Plasmodium falciparum protein kinase 6 (PK6, PF3D7_1337100) (UniProt Q8IDW1); assay: PfPK6 kinase inhibitors, biochemical, TCAMS library (AID 1159586); details: recombinant PfPK6, Kinase-Glo ATP depletion luminescence
Sequence of Plasmodium falciparum protein kinase 6 (PK6, PF3D7_1337100) (Q8IDW1 1-305): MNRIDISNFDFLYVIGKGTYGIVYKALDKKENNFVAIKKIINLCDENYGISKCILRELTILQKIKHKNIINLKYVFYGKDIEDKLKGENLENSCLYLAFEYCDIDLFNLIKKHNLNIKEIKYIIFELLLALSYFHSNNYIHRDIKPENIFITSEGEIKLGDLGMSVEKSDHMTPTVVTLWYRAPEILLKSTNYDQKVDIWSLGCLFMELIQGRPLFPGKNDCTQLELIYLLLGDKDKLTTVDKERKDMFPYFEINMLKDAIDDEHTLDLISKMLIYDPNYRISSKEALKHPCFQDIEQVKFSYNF

[7] = biological target: Protein kinase 7 (PK7), Plasmodium falciparum 3D7 (PF3D7_0213400) (UniProt Q7YTF7); assay: inhibition of Plasmodium PK7 catalytic activity – biochemical, TCAMS antimalarial set, Kinase-Glo luminescence (AID 1159587); details: recombinant PfPK7, Kinase-Glo ATP depletion luminescence
Sequence of Protein kinase 7 (PK7), Plasmodium falciparum 3D7 (PF3D7_0213400) (Q7YTF7 1-343): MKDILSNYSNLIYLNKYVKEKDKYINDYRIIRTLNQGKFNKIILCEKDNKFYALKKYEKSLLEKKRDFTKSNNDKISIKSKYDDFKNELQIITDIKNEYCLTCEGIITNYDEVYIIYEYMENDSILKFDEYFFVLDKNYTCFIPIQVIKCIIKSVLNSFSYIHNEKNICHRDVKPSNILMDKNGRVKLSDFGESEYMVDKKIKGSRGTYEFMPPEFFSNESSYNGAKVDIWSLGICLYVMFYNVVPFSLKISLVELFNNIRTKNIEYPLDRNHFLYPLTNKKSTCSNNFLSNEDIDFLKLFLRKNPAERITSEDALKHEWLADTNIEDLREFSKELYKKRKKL

[8] = biological target: Calcium-dependent protein kinase 4 (Plasmodium falciparum (isolate 3D7)) (UniProt Q8IBS5); assay: PfCDPK4 kinase inhibitors, biochemical, TCAMS library (AID 1159588; cut-off not given, nearly all actives have IC50 up to about 0.91 µM); details: recombinant PfCDPK4, Kinase-Glo ATP depletion luminescence
Sequence of Calcium-dependent protein kinase 4 (Plasmodium falciparum (isolate 3D7)) (Q8IBS5 whole entry, looked up): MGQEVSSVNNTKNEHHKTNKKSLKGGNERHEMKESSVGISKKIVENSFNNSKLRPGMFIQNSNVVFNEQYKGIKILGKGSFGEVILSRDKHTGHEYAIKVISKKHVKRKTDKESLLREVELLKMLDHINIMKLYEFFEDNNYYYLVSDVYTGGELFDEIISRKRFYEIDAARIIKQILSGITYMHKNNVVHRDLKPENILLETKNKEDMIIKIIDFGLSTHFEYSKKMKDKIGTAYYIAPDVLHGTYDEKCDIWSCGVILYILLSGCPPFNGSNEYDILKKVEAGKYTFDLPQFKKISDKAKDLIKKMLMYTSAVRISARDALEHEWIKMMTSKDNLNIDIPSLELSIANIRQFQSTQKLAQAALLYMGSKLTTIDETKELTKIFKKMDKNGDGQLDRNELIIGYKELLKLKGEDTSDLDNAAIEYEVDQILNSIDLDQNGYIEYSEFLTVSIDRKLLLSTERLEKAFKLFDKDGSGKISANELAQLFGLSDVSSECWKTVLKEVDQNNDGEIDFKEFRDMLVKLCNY

COc1ccc2nc(C)cc(Nc3ccc(Cl)c(Cl)c3)c2c1
inactive: inhibition [2] 30% | inhibition [3] -8% | outcome [5] | outcome [6] | outcome [7] | outcome [8]
active: growth inhibition [1] 99% | growth inhibition [4] 100%

CCOC(=O)/C(=N\OC(C(=O)OC(C)(C)C)c1ccccc1)c1csc(NC(c2ccccc2)(c2ccccc2)c2ccccc2)n1 (configuration not stated)
active: growth inhibition [1] 68% | growth inhibition [4] 89%
inactive: inhibition [2] 14% | inhibition [3] 5% | outcome [5] | outcome [6] | outcome [7] | outcome [8]

CCn1c(-c2nonc2N)nc2c(Cl)ncc(O[C@H](CCN)c3ccccc3F)c21
active: growth inhibition [1] 88% | growth inhibition [4] 96%
inactive: inhibition [2] 15% | inhibition [3] -2% | outcome [5] | outcome [6] | outcome [7] | outcome [8]

Cn1c2ccccc2c2c3ccccc3c(CNC(CO)(CO)CO)cc21
inactive: inhibition [3] -1% | outcome [5] | outcome [6] | outcome [7] | outcome [8]
active: growth inhibition [1] 78% | inhibition [2] 67% | growth inhibition [4] 96%

COc1cc(-c2cc3cc(Cl)c(Cl)cc3[nH]2)ccc1C(=O)NCCC1CCCN1C (configuration not stated)
inactive: growth inhibition [1] 41% | inhibition [2] 20% | inhibition [3] -5% | outcome [5] | outcome [6] | outcome [7] | outcome [8]
active: growth inhibition [4] 91%

CN(C)CCC1CCCc2ccc(NC(=O)Nc3cccc(Cl)c3Cl)cc21 (configuration not stated)
active: growth inhibition [4] 93%
inactive: growth inhibition [1] 11% | inhibition [2] 44% | inhibition [3] 5% | outcome [5] | outcome [6] | outcome [7] | outcome [8]

Clc1ccc(OC2CCC(Cn3ccnc3)(c3ccc(Cl)cc3Cl)CC2)c(Cl)c1 (configuration not stated)
active: growth inhibition [1] 86% | growth inhibition [4] 98%
inactive: inhibition [2] 4% | inhibition [3] -4% | outcome [5] | outcome [6] | outcome [7] | outcome [8]

CS(=O)(=O)c1ccccc1CNC(=O)c1ccc(-c2cccc(-c3nc4ccc(C(F)(F)F)cc4[nH]3)c2)cc1
active: growth inhibition [4] 91%
inactive: growth inhibition [1] 4% | inhibition [2] 36% | inhibition [3] 4% | outcome [5] | outcome [6] | outcome [7] | outcome [8]

CCCCNC(=O)[C@@H](NC(=O)c1ccc(O)c(-c2ccc(Cl)c(Cl)c2)c1)C(C)C
inactive: inhibition [2] -4% | inhibition [3] 2% | outcome [5] | outcome [6] | outcome [7] | outcome [8]
active: growth inhibition [1] 98% | growth inhibition [4] 97%

O=C(/C=C/c1ccc(Cl)cc1)NCCCCCN1CCC(C(=O)Nc2cccc(Cl)c2)CC1
inactive: growth inhibition [1] -6% | inhibition [2] 22% | inhibition [3] -8% | outcome [5] | outcome [6] | outcome [7] | outcome [8]
active: growth inhibition [4] 97%

CN(C)c1ccc(C2(c3ccccc3)N=C(N)N(CCCc3ccccc3)C2=O)cc1 (configuration not stated)
inactive: inhibition [2] 4% | inhibition [3] 0% | outcome [5] | outcome [6] | outcome [7] | outcome [8]
active: growth inhibition [1] 97% | growth inhibition [4] 99%

COC(=O)c1cc2cccc(NC[C@@H](C)NC[C@H](O)c3cccc(Cl)c3)c2[nH]1
active: growth inhibition [1] 99% | growth inhibition [4] 98%
inactive: inhibition [2] -8% | inhibition [3] -3% | outcome [5] | outcome [6] | outcome [7] | outcome [8]

O=C(Nc1ccncc1)Nc1ccc2c(c1)CCN(C1CCC1)CC2
active: growth inhibition [4] 87%
inactive: growth inhibition [1] 4% | inhibition [2] -1% | inhibition [3] 4% | outcome [5] | outcome [6] | outcome [7] | outcome [8]

Cc1cc(N[C@@H](CC(C)C)C(=O)NCCc2ccccc2)nc(NCCc2cccs2)n1
inactive: growth inhibition [1] 16% | inhibition [2] 0% | inhibition [3] -3% | outcome [5] | outcome [6] | outcome [7] | outcome [8]
active: growth inhibition [4] 89%

COc1ccc(NC(=O)c2csc(-c3cc(NC(=O)c4ccnc(N5CCCC5)c4)ccc3C)c2)cc1N1CCN(C)CC1
inactive: inhibition [2] 4% | inhibition [3] 1% | outcome [5] | outcome [6] | outcome [7] | outcome [8]
active: growth inhibition [1] 80% | growth inhibition [4] 100%

CNC(=O)c1cnc(Nc2ccc(N3CCOCC3)cc2)nc1Nc1cccc(O)c1
inactive: inhibition [2] 23% | inhibition [3] -2% | outcome [5] | outcome [6] | outcome [7] | outcome [8]
active: growth inhibition [1] 78% | growth inhibition [4] 90%

CCc1ccc(NC(=O)c2ccc(CN3CCCN(Cc4ccc(C)s4)CC3)cc2)cc1
inactive: growth inhibition [1] -2% | inhibition [2] 48% | inhibition [3] -2% | outcome [5] | outcome [6] | outcome [7] | outcome [8]
active: growth inhibition [4] 87%

O=C(NC1CC1)c1ccc(N2CCC(Cc3ccccc3)CC2)c([N+](=O)[O-])c1
active: growth inhibition [1] 83% | growth inhibition [4] 96%
inactive: inhibition [2] 12% | inhibition [3] -1% | outcome [5] | outcome [6] | outcome [7] | outcome [8]

c1ccc(-n2ncc(CNCc3ccc(-c4ccc(-c5nc6ccccc6[nH]5)s4)cc3)n2)cc1
active: growth inhibition [4] 93%
inactive: growth inhibition [1] 46% | inhibition [2] 27% | inhibition [3] 4% | outcome [5] | outcome [6] | outcome [7] | outcome [8]

Cc1ncccc1C(=O)Nc1ccc(-c2cccc(-c3nc4c(C)cccc4[nH]3)c2)cc1
active: growth inhibition [4] 95%
inactive: growth inhibition [1] 31% | inhibition [2] 6% | inhibition [3] -5% | outcome [5] | outcome [6] | outcome [7] | outcome [8]

Cc1cccc2[nH]c(-c3ccc(-c4cccc(CN5CCCC(N)C5)c4)s3)nc12 (configuration not stated)
inactive: inhibition [2] 17% | inhibition [3] 4% | outcome [5] | outcome [6] | outcome [7] | outcome [8]
active: growth inhibition [1] 94% | growth inhibition [4] 100%

c1cncc(NCc2ccc(-c3cc4ccncc4cc3OC3CCNCC3)s2)c1
active: growth inhibition [4] 100%
inactive: growth inhibition [1] 19% | inhibition [2] 4% | inhibition [3] 2% | outcome [5] | outcome [6] | outcome [7] | outcome [8]

CCCN(Cc1ccc(OCC)cc1)Cc1cc(=O)c2cc(Cl)ccc2[nH]1
active: growth inhibition [1] 82% | growth inhibition [4] 82%
inactive: inhibition [2] 47% | inhibition [3] 1% | outcome [5] | outcome [6] | outcome [7] | outcome [8]

CC(=O)Nc1ccc(C(=O)NC2CCN(c3ccnc4cc(Cl)ccc34)C2)cc1 (configuration not stated)
active: growth inhibition [1] 100% | growth inhibition [4] 101%
inactive: inhibition [2] 1% | inhibition [3] -1% | outcome [5] | outcome [6] | outcome [7] | outcome [8]

COc1cc(NC(=O)N2CCc3cc(OC)c(OCCN4CCCCC4)cc32)cc(C(F)(F)F)c1
active: growth inhibition [4] 93%
inactive: growth inhibition [1] 10% | inhibition [2] 9% | inhibition [3] -3% | outcome [5] | outcome [6] | outcome [7] | outcome [8]

Cc1cccc2[nH]c(-c3cccc(-c4cccc(NC(=O)COc5ccccc5C(N)=O)c4)c3)nc12
active: growth inhibition [1] 88% | growth inhibition [4] 100%
inactive: inhibition [2] 22% | inhibition [3] -2% | outcome [5] | outcome [6] | outcome [7] | outcome [8]

COc1c(C2CCN(CCCCNC(=O)c3oc(-c4ccc(Cl)cc4)cc3CO)CC2)ccc2c1CCCC2
inactive: inhibition [3] 4% | outcome [5] | outcome [6] | outcome [7] | outcome [8]
active: growth inhibition [1] 95% | inhibition [2] 80% | growth inhibition [4] 102%

N=C(N)c1ccc(Oc2ccc(C(=N)N)cc2)cc1
active: growth inhibition [1] 85% | growth inhibition [4] 92%
inactive: inhibition [2] 18% | inhibition [3] -3% | outcome [5] | outcome [6] | outcome [7] | outcome [8]

CC(C)(C)c1ccc2nccc(Nc3cccc(O)c3)c2c1
inactive: inhibition [2] 8% | inhibition [3] 0% | outcome [5] | outcome [6] | outcome [7] | outcome [8]
active: growth inhibition [1] 100% | growth inhibition [4] 99%

O=C(NOCc1ccccc1)c1cc(Cl)ccc1O
active: growth inhibition [4] 83%
inactive: growth inhibition [1] -1% | inhibition [2] 2% | inhibition [3] 5% | outcome [5] | outcome [6] | outcome [7] | outcome [8]

O=C(Nc1cccc(-c2cccc(-c3nc4ccccc4[nH]3)c2)c1)Nc1ccc2c(c1)OCO2
inactive: inhibition [2] 25% | inhibition [3] -4% | outcome [5] | outcome [6] | outcome [7] | outcome [8]
active: growth inhibition [1] 57% | growth inhibition [4] 101%

CS(=O)(=O)Nc1ccc2[nH]cc(C3CCN(CC4CCC(NC(=O)/C=C/c5ccc(Cl)c(Cl)c5)CC4)CC3)c2n1 (configuration not stated)
inactive: growth inhibition [1] 10% | inhibition [2] 2% | inhibition [3] -5% | outcome [5] | outcome [6] | outcome [7] | outcome [8]
active: growth inhibition [4] 99%

COc1ccc2[nH]c(C(=O)Nc3cccc(-c4ccc(CN(C)C)cc4)c3)cc2c1
active: growth inhibition [4] 100%
inactive: growth inhibition [1] 34% | inhibition [2] 23% | inhibition [3] 3% | outcome [5] | outcome [6] | outcome [7] | outcome [8]

COc1ccc(CNCc2cccc(-c3csc(-c4nc5ccccc5[nH]4)c3)c2)cc1
inactive: growth inhibition [1] 22% | inhibition [2] 17% | inhibition [3] -1% | outcome [5] | outcome [6] | outcome [7] | outcome [8]
active: growth inhibition [4] 100%

O=C(Nc1ccc(OC2CCN(Cc3ccsc3)C2)c(Cl)c1)c1ccc2ncccc2c1 (configuration not stated)
inactive: growth inhibition [1] 10% | inhibition [3] -1% | outcome [5] | outcome [6] | outcome [7] | outcome [8]
active: inhibition [2] 84% | growth inhibition [4] 88%

COc1ccc(C(=O)CCC(=O)N(Cc2ccc(-c3ccc(CNCCc4ccc(S(C)(=O)=O)cc4)cn3)cc2)Cc2ccc3c(c2)OCO3)cc1F
inactive: growth inhibition [1] 41% | inhibition [2] 13% | inhibition [3] 3% | outcome [5] | outcome [6] | outcome [7] | outcome [8]
active: growth inhibition [4] 95%

COc1cccc(NC(=O)c2nc(N3CCN(c4ccncc4)CC3)ccc2Cl)c1
inactive: inhibition [2] 14% | inhibition [3] 1% | outcome [5] | outcome [6] | outcome [7] | outcome [8]
active: growth inhibition [1] 65% | growth inhibition [4] 97%

O=C(Cc1cccs1)NC(CCCN1CCC(Oc2cccc(Cl)c2)CC1)c1ccc(Cl)c(Cl)c1 (configuration not stated)
active: growth inhibition [1] 70% | growth inhibition [4] 86%
inactive: inhibition [2] 39% | inhibition [3] 3% | outcome [5] | outcome [6] | outcome [7] | outcome [8]

O=C(/C=C/c1ccc(Cl)c(Cl)c1)NCC[C@@H]1C[C@H]1CCN1CCC(c2c[nH]c3ccccc23)CC1
inactive: growth inhibition [1] 22% | inhibition [3] -8% | outcome [5] | outcome [6] | outcome [7] | outcome [8]
active: inhibition [2] 98% | growth inhibition [4] 96%
